Source: the supplement of paper PMC9262897, “Low-cost anti-mycobacterial drug discovery using engineered E. coli” (Nature Communications, 2022)
Counter-ions that a name gives are not always drawn. ± gives the standard deviation of the averaged measurements.

test system: E. coli TESEC Mtb DapB; assay: growth (OD600 after 10 h); higher = more growth (less inhibition); settings: arabinose induction (level): High; compound 0.1 mM; raw OD600 reference: median of DMSO wells […], cell-free background 0.041
Procedure: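 TESEC E. coli strains in which the native enzyme is deleted and replaced by arabinose-inducible Mtb Asd, DapB, CysH or TrpD, each grown in its selective medium. Strains were screened against the Prestwick library at 0.1 mM and 1% DMSO in 384-well format at low and high arabinose induction. Growth is read as OD600 after 10 h in triplicate.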

| SMILES | growth |
| --- | --- |
| O=[N+]([O-])O[C@@H]1CO[C@H]2[C@@H]1OC[C@@H]2O [Isosorbide mononitrate] | 0.176 ± 0.0055 |
| OC(c1ccccc1)(c1ccccc1)C1CCNCC1 [Azacyclonol] | 0.185 ± 0.013 |
| CC(=O)OCC1=C(C(=O)O)N2C(=O)[C@@H](N)[C@H]2SC1 [Cephalosporanic acid, 7-amino] | 0.187 ± 0.014 |
| CC(C)N(CCC(C(N)=O)(c1ccccc1)c1ccccn1)C(C)C (stereo not given) [Disopyramide] | 0.175 ± 0.0095 |
| CC[C@@]1([C@@H]2O[C@@H]([C@H]3O[C@@](O)(CO)[C@H](C)C[C@@H]3C)C[C@@H]2C)CC[C@H]([C@]2(C)CC[C@]3(C[C@H](O)[C@@H](C)[C@@H]([C@@H](C)[C@@H](OC)[C@H](C)C(=O)O)O3)O2)O1 [Monensin sodium salt] | 0.162 ± 0.01 |
| C[N+](C)(C)CCCCCCCCCC[N+](C)(C)C [Decamethonium bromide] | 0.234 ± 0.021 |
| COc1ccc(CCN)cc1OC [Homoveratrylamine] | 0.188 ± 0.012 |
| CO[C@]12C[C@@H](COC(=O)c3cncc(Br)c3)CN(C)[C@@H]1Cc1cn(C)c3cccc2c13 [Nicergoline] | 0.227 ± 0.014 |
| C[C@]12CC[C@@H](O)C[C@@H]1CC[C@@H]1[C@@H]2CC[C@]2(C)C(=O)CC[C@@H]12 [Androsterone] | 0.141 ± 0.013 |
| NCC1(CC(=O)O)CCCCC1 [Gabapentin] | 0.215 ± 0.016 |
| CCC1(C)CC(=O)NC(=O)C1 [Bemegride] | 0.2 ± 0.0046 |
| Fc1ccc(C(OCCN2CCN(CCCc3ccccc3)CC2)c2ccc(F)cc2)cc1 | 0.0461 ± 0.00026 |
| C[C@]12COC(=O)C[C@@H]1CC[C@@H]1[C@@H]2CC[C@@]2(C)[C@H]1CC[C@]2(C)O [Oxandrolone] | 0.14 ± 0.0074 |
| Cc1cc(C(C#N)c2ccc(Cl)cc2)c(Cl)cc1NC(=O)c1cc(I)cc(I)c1O (stereo not given) [Closantel] | 0.0896 ± 0.013 |
| O=C(NCNC(=O)NC1C(=O)NC(=O)N1CO)NC1C(=O)NC(=O)N1CO (stereo not given) [Imidurea] | 0.207 ± 0.024 |
| C(#CCN1CCCC1)CN1CCCC1 [Tremorine dihydrochloride] | 0.2 ± 0.015 |
| C[C@]12C[C@H]3S[C@H]3C[C@@H]1CC[C@@H]1[C@@H]2CC[C@]2(C)[C@@H](O)CC[C@@H]12 [Epitiostanol] | 0.203 ± 0.01 |
| CN(C)[C@@H]1C(=O)C(C(N)=O)=C(O)[C@@]2(O)C(=O)C3=C(O)c4c(O)cccc4[C@@](C)(O)[C@H]3C[C@@H]12 [Tetracycline hydrochloride] | 0.0495 ± 0.0014 |
| C[C@]12CCC(=O)C=C1CC[C@@H]1[C@@H]2C(=O)C[C@]2(C)C(=O)CC[C@@H]12 [Adrenosterone] | 0.202 ± 0.007 |
| CNC(=O)Oc1ccc2c(c1)[C@]1(C)CCN(C)[C@@H]1N2C [Eserine hemisulfate salt] | 0.187 ± 0.015 |

same assay, conditions: arabinose induction (level): Low; compound 0.1 mM; raw OD600 reference: median of DMSO wells 0.227, cell-free background 0.041

| SMILES | growth |
| --- | --- |
| O=[N+]([O-])O[C@@H]1CO[C@H]2[C@@H]1OC[C@@H]2O [Isosorbide mononitrate] | 0.216 ± 0.03 |
| OC(c1ccccc1)(c1ccccc1)C1CCNCC1 [Azacyclonol] | 0.213 ± 0.036 |
| CC(=O)OCC1=C(C(=O)O)N2C(=O)[C@@H](N)[C@H]2SC1 [Cephalosporanic acid, 7-amino] | 0.215 ± 0.0044 |
| CC(C)N(CCC(C(N)=O)(c1ccccc1)c1ccccn1)C(C)C (stereo not given) [Disopyramide] | 0.195 ± 0.02 |
| CC[C@@]1([C@@H]2O[C@@H]([C@H]3O[C@@](O)(CO)[C@H](C)C[C@@H]3C)C[C@@H]2C)CC[C@H]([C@]2(C)CC[C@]3(C[C@H](O)[C@@H](C)[C@@H]([C@@H](C)[C@@H](OC)[C@H](C)C(=O)O)O3)O2)O1 [Monensin sodium salt] | 0.167 ± 0.0025 |
| C[N+](C)(C)CCCCCCCCCC[N+](C)(C)C [Decamethonium bromide] | 0.242 ± 0.0099 |
| COc1ccc(CCN)cc1OC [Homoveratrylamine] | 0.217 ± 0.054 |
| CO[C@]12C[C@@H](COC(=O)c3cncc(Br)c3)CN(C)[C@@H]1Cc1cn(C)c3cccc2c13 [Nicergoline] | 0.277 ± 0.028 |
| C[C@]12CC[C@@H](O)C[C@@H]1CC[C@@H]1[C@@H]2CC[C@]2(C)C(=O)CC[C@@H]12 [Androsterone] | 0.138 ± 0.011 |
| NCC1(CC(=O)O)CCCCC1 [Gabapentin] | 0.278 ± 0.045 |
| CCC1(C)CC(=O)NC(=O)C1 [Bemegride] | 0.23 ± 0.013 |
| Fc1ccc(C(OCCN2CCN(CCCc3ccccc3)CC2)c2ccc(F)cc2)cc1 | 0.0459 ± 0.00085 |
| C[C@]12COC(=O)C[C@@H]1CC[C@@H]1[C@@H]2CC[C@@]2(C)[C@H]1CC[C@]2(C)O [Oxandrolone] | 0.154 ± 0.015 |
| Cc1cc(C(C#N)c2ccc(Cl)cc2)c(Cl)cc1NC(=O)c1cc(I)cc(I)c1O (stereo not given) [Closantel] | 0.0929 ± 0.01 |
| O=C(NCNC(=O)NC1C(=O)NC(=O)N1CO)NC1C(=O)NC(=O)N1CO (stereo not given) [Imidurea] | 0.215 ± 0.032 |
| C(#CCN1CCCC1)CN1CCCC1 [Tremorine dihydrochloride] | 0.234 ± 0.059 |
| C[C@]12C[C@H]3S[C@H]3C[C@@H]1CC[C@@H]1[C@@H]2CC[C@]2(C)[C@@H](O)CC[C@@H]12 [Epitiostanol] | 0.21 ± 0.029 |
| CN(C)[C@@H]1C(=O)C(C(N)=O)=C(O)[C@@]2(O)C(=O)C3=C(O)c4c(O)cccc4[C@@](C)(O)[C@H]3C[C@@H]12 [Tetracycline hydrochloride] | 0.0516 ± 0.0028 |
| C[C@]12CCC(=O)C=C1CC[C@@H]1[C@@H]2C(=O)C[C@]2(C)C(=O)CC[C@@H]12 [Adrenosterone] | 0.225 ± 0.032 |
| CNC(=O)Oc1ccc2c(c1)[C@]1(C)CCN(C)[C@@H]1N2C [Eserine hemisulfate salt] | 0.206 ± 0.0057 |
